Rows were chosen to be rich in hits. Some 12% of all compounds tested hit in one or more screens of this group.
RORg inh: inhibitors of mouse ROR gamma transcriptional activity; P51450; Drosophila S2 Gal4-RORgamma UAS-luciferase reporter, 20 h; Potency, µM (titrated, usually from 53.6 µM), without a hit: top-dose activity change, negative = inhibition, most hits filed as inhibitors; 5.4% of 310,000 active; AID 2551; further: nearly all actives have a fitted effect of over 60% in size
Target sequence (P51450 whole entry, looked up, the tested form may be a part): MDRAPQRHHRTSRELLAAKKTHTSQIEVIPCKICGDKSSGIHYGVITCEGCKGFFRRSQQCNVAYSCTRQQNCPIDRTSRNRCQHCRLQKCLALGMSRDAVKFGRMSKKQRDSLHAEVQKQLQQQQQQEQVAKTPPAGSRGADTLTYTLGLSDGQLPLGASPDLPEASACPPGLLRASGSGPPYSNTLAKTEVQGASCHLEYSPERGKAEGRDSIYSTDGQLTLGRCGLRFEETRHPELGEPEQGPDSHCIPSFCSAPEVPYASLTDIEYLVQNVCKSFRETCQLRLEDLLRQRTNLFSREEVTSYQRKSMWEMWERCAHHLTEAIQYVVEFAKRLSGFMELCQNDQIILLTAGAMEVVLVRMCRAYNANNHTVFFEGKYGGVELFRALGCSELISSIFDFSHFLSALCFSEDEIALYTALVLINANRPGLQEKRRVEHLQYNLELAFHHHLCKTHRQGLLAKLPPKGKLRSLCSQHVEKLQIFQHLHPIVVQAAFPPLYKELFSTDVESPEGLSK
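Schneider cells (Drosophila), stable Gal4 DBD–ROR gamma + UAS-luc; 1 hr cmpd preincubation; Cu2+ induction 700 uM final; 20 hr ambient; luminescence.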
ALDH1A1 inh: ALDH1A1 (human) enzyme inhibition; P00352; Purified ALDH1A1, NADH fluorescence, propionaldehyde substrate; Potency, µM (doses to about 75.3 µM), without a hit: at the top dose activity, negative = inhibition, usual class: inhibitors; 7.3% of 220,000 active; active means well fitted inhibition curve with a large enough effect, not every such curve was filed as active; inconclusive means small, poorly fitted or top-dose-only effect, or another doubt; inactive means no such curve, though single readings can be large or run the other way;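 further: plate controls were no enzyme wells and a reference inhibitor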
PLK1 PBD inh: blocks phosphopeptide binding to human PLK1 polo-box domain | Plk1 PBD binding of FITC phosphopeptide, fluorescence polarization | P53350 | 2.8% of 360,000 active | Potency, µM, inactives show max response, negative = inhibition, hits mostly inhibitors; further: series mostly up to about 57 µM; nearly all actives have a fitted effect of over 65% in size
Sfp inh: Sfp phosphopantetheinyl transferase inhibition. Potency, µM, inactives show largest response in the series, negative = inhibition, most hits filed as inhibitors. Biochemical Sfp PPTase activity, qHTS. 3.5% of 310,000 active. Q9F4F7. AID 1490;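 further: the enzyme is Sfp with the accession as filed and its product quenches rhodamine fluorescence; 0% = enzyme reaction without inhibitor and -100% = no enzyme wells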
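Buffer: 50 mM Hepes-Na pH 7.6, 10 mM MgCl2, 0.01% Nonidet P-40, 0.01% BSA. Enzyme 15 nM, pre-exposed to compound 15 min; substrates then added and fluorescence change tracked over 30 min.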
VP16 counter: counter-screen for ROR gamma inhibitors: Gal4-VP16 reporter | Drosophila S2 Gal4-VP16 UAS-luciferase, luminescence, 20 h | Potency, µM (top dose mostly 53.6 µM), for inactives: at the top dose activity, negative = inhibition, actives largely listed as inhibitors | 3.5% of 310,000 active | AID 2546;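 further: Gal4-VP16 expression switched on by copper sulfate through the metallothionein promoter; nearly all actives have a fitted effect of over 50% in size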
The depositor's hits bear a star; ? = inconclusive; nt = not tested or not shown; ! = not active in a repeat; [ ] = dose if it differs, or a comment. Unless noted, the call rests on the fitted dose curve; in most records, active means well fitted curve in the direction sought with a large enough effect; inconclusive means small, poorly fitted or top-dose-only effect, or another doubt; inactive means no such curve, though single readings can be large; an effect the other way counts as inactive or inconclusive. Unless noted, on the % scale 0 is the no-effect control and ±100 the full control effect; potency means the concentration at half of the fitted maximal effect.

SMILES | RORg inh | ALDH1A1 inh | PLK1 PBD inh | Sfp inh | VP16 counter
O=C(O)c1cnc(-c2ccccc2)nc1Sc1ccc(Cl)cc1Cl | 3% | -15% | 27µM* | 15% | 1%
CC(C)C(=O)Nc1cccc(COc2cccc(CN(Cc3ccccc3)C(=O)OC(C)(C)C)c2)c1 | nt | nt | -5% | nt | nt
Cc1cc2cc(C(c3nnnn3Cc3ccco3)N3CCc4ccccc43)c(=O)[nH]c2cc1C (stereo unspecified) | 5% | 7.9µM* | -21% | 10µM* | -2%
CN1CC(=O)N(CC(=O)N2N=C(c3ccc(Cl)cc3)CC2c2ccco2)C1=O (stereo unspecified) | -9% | ? | -16% | 20µM* | -22%
COc1ccc(Nc2nc(S(=O)(=O)c3ccc(C)cc3)c(Cl)s2)cc1 | ? | -5% | -7% | 7% | ?
O=C(Nc1nc2c(s1)CCc1ccccc1-2)c1cccs1 | 10µM* | -3% | -10% | -10% | -27%
Cc1noc(/C=C/c2ccco2)c1S(=O)(=O)N1CCC(C(=O)NCc2ccco2)CC1 | 0% | ? | -2% | 19% | -7%
CC(C)N(Cc1ccccc1)C(=O)COC(=O)/C=C/c1cnc2ccccc2n1 | 34% | 16µM* | -12% | 6% | 21%
Fc1ccc(C(OCCCc2cnc[nH]2)c2ccc(F)cc2)cc1 | nt | -10% | nt | nt | nt
COC(=O)N1CCCCC1c1cc(C(=O)NCc2ccc(Cl)c(Cl)c2)no1 (stereo unspecified) | nt | nt | -5% | nt | nt
Cc1cc(-c2ccccc2)c(C#N)c(=S)[nH]1 | ? | 7.9µM* | -25% | 28µM* | ?
COC(=O)c1ccc(CSc2ccc3nnc(-c4cccc(F)c4)n3n2)o1 | ? | ? | ? | 50µM* | -21%
O=C(O)Cc1coc2ccc3ccccc3c12 | 11% | -6% | 3% | -4% | -7%
Cc1ccc(NC(=O)c2ncn(CCCN3CCN(Cc4cccc5ccccc45)CC3)n2)cc1C | nt | nt | -11% | nt | nt
O=C(CN1CCCC1)N1c2ccccc2Sc2ccc(C(F)(F)F)cc21 | -11% | 4% | -1% | -9% | 10%
COc1ccc([C@H]2CC(=O)C[C@@H](CCn3cc(C(C)C)nn3)O2)cc1 | nt | nt | -8% | nt | nt
O=S(=O)(c1ccc(NC(=S)NN=Cc2ccccc2O)cc1)N1CCCCC1 | nt | nt | 0% | nt | nt
COc1ccc(NS(=O)(=O)c2ccc(-n3nnc4ccccc43)c([N+](=O)[O-])c2)cc1 | 0% | ? | -6% | -2% | 5%
COc1cccc(OC)c1NC(=O)CN1CCC(NC(=O)c2cccc(F)c2)CC1 | -10% | 40µM* | 1% | 15% | -7%
COCCCn1c(C(=O)Nc2ccc3c(c2)OCO3)cc2c(=O)n3ccccc3nc21 | 0% | nt | 3µM* | -13% | 1%
Cc1ccc(CNC(=O)Cn2ccc3cc(S(=O)(=O)N4CCCC4)ccc32)o1 | -7% | nt | -26% | 50µM* | -6%
COc1ccc(CN2C(=O)N(c3ccc(OC)cc3)C(=O)C2CC(=O)Nc2ccccc2)cc1 (stereo unspecified) | 17% | 7% | -10% | 17% | 11%
C=CCOc1ccc(-c2n[nH]c(=S)o2)cc1 | 11µM* | ? | -18% | -5% | -22%
COc1ccc(OC)c(N2C(=O)CCCC2=O)c1 | 11µM* | nt | -1% | -1% | 2%
COc1ccc(C(=O)C(=O)N2CCN(c3ccccc3F)CC2)cc1 | nt | nt | -5% | nt | nt
SMILES | RORg inh | ALDH1A1 inh | PLK1 PBD inh | Sfp inh | VP16 counter
CCn1c(C)c(C(C)=O)c(N2CCN(c3cccc(Cl)c3)CC2)nc1=S | ? | 14µM* | -9% | -15% | 1%
O=C(O)C(=O)/C(=C\c1ccc([N+](=O)[O-])cc1)c1ccc2ccccc2n1 | 15% | 11µM* | -20% | 45µM* | -8%
COc1cccc(C(=O)N2CCN(C(=O)c3cccs3)CC2)c1OC | -2% | 22µM* | -24% | 8% | -17%
COc1ccc(CN2CCC[C@]3(N[C@H](c4ccc(C(F)(F)F)cc4)[C@@H]4C(=O)N(C)C(=O)[C@@H]43)C2=O)cc1 | nt | nt | -3% | nt | nt
NS(=O)(=O)c1ccc(NC(=S)NC2CC2)cc1 | -3% | ? | ? | 10µM* | 2%
COc1cc(C2CC(=O)Oc3cc(C)c(Br)c(C)c32)cc(OC)c1OC (stereo unspecified) | ? | -8% | -5% | -14% | 5.6µM*
Cc1ccc(CO/N=C/c2c(O)cc(C)oc2=O)cc1 | 30% | 8% | -7% | -8% | -3%
C/C(=N\Nc1ccc(C(=O)O)cc1)c1ccc(Cl)s1 | -17% | nt | -2% | 10µM* | ?
CCOc1ccc(NC(=S)N(Cc2ccc(Cl)cc2)Cc2ccco2)cc1 | 13µM* | -3% | ? | ? | ?
O=C(Nc1cccc(Cl)c1)C1CCCN(C2=NS(=O)(=O)c3ccccc32)C1 (stereo unspecified) | nt | nt | 0% | nt | nt
COc1ccccc1N1CCN(C(CNS(=O)(=O)c2ccc(C)cc2)c2cccnc2)CC1 (stereo unspecified) | 31% | ? | -8% | 9% | 4%
CC(=O)OC1(C)C=Cc2ccccc2C1=NS(=O)(=O)c1ccccc1 (stereo unspecified) | nt | nt | -13% | nt | nt
CCOC(=O)N1CCC(=NNc2ccc(S(N)(=O)=O)cc2[N+](=O)[O-])CC1 | 13% | ? | -9% | -1% | -15%
CCOCCCNC(=O)c1ccc(CS(=O)(=O)Cc2cccc(C)c2)o1 | 14% | 7% | 1% | 6% | 1%
C=CCn1c(=S)[nH]c2cc(-c3ccccc3)sc2c1=O | 1µM* | nt | -18% | 12% | 2µM*
CC(C)(C)n1nnnc1C(c1ccccc1)N1CCN(c2ccccc2)CC1 (stereo unspecified) | nt | nt | -13% | nt | nt
COC(=O)c1ccc2nc(-c3ccc(S(C)(=O)=O)cc3)cn2c1 | 1% | ? | -1% | 14% | -17%
COc1ccc(CCNC(=O)CSc2nc3[nH]ncc3c(=O)n2-c2ccc(C)c(Cl)c2)cc1OC | ? | 7.9µM* | -1% | 18% | -12%
Oc1ccc(Cl)c2cccnc12 | 1.8µM* | 0% | 4% | 28% | 3.2µM*!
CCCCCOc1ccc(Br)cc1CSC(=N)N | -75% | 4% | -7% | -24% | 7.1µM*
COc1cccc(CN(C)Cc2cc(=O)oc3cc(O)c(Cl)cc23)c1 | -25% | nt | -4% | 79µM* | -3%
CC1CC(C)(C)Nc2ccc(OC(=O)c3ccco3)cc21 (stereo unspecified) | 5µM* | ? | -3% | -13% | 2.5µM*
COc1cccc(C(=O)NNC(=S)NC2CCCCC2)c1 | ? | 6% | -9% | 4% | ?
Cc1ccc(-c2nc3ccccc3s2)cc1NC(=S)NC(=O)c1cccc2ccccc12 | -16% | -8% | -4% | 0% | 16%
COc1ccc(N2C(=O)CC(N(C)CCc3ccc(OC)c(OC)c3)C2=O)cc1 (stereo unspecified) | 7% | 0% | -4% | 8% | -16%
COc1ccc(-c2n[nH]c(=S)nc2-c2ccc(OC)cc2)cc1 | 7.1µM* | nt | -16% | -5% | ?
O=c1cc(CN(Cc2ccccc2)Cc2ccccc2)c2c(ccc3ccccc32)o1 | nt | nt | -22% | nt | nt
